The list is not random: actives were taken first. Their share in the collection is about 12%.
PLK1 PBD inh: PLK1 (human) polo-box domain binding inhibition. Plk1 PBD binding of FITC phosphopeptide, fluorescence polarization. Potency, µM, most hits filed as inhibitors. hit rate 2.8% among 360,000; note: series mostly up to about 57 µM; nearly all actives have a fitted effect of over 65% in size
Target sequence (P53350 whole entry, looked up, the tested form may be a part): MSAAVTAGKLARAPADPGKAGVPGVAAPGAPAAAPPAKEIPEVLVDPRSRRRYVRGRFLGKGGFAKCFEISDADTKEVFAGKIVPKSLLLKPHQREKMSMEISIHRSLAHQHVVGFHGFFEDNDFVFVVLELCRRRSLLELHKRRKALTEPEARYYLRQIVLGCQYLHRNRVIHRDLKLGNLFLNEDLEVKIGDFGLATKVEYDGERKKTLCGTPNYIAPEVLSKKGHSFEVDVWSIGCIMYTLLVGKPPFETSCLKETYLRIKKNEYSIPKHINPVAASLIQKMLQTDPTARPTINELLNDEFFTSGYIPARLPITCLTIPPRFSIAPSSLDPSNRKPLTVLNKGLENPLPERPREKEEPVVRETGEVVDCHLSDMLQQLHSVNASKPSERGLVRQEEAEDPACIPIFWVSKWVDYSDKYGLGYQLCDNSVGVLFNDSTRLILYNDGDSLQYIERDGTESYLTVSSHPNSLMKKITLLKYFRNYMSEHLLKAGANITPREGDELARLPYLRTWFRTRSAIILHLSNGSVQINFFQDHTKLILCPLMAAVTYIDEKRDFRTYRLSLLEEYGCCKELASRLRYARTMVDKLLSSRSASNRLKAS
ALDH1A1 inh: ALDH1A1 (human) enzyme inhibition; hit rate 7.3% among 220,000; P00352; Potency, µM (highest dose often 75.3 µM), most hits filed as inhibitors; Purified ALDH1A1, NADH fluorescence, propionaldehyde substrate; active = well fitted inhibition curve with a large enough effect, not every such curve was filed as active; inconclusive = small, poorly fitted or top-dose-only effect, or another doubt; inactive = no such curve, though single readings can be large or run the other way
Gal4-VP16 FLuc: Gal4-VP16 reporter inhibition counter-screen; hit rate 3.5% among 310,000; Potency, µM (top dose mostly 53.6 µM), actives largely listed as inhibitors; Drosophila S2 Gal4-VP16 UAS-luciferase, luminescence, 20 h;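 note: Gal4-VP16 expression switched on by copper sulfate through the metallothionein promoter; nearly all actives have a fitted effect of over 50% in size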
Sfp PPTase inh: inhibitors of Bacillus subtilis Sfp phosphopantetheinyl transferase | Q9F4F7 | Biochemical Sfp PPTase activity, qHTS | Potency, µM, usual class: inhibitors | hit rate 3.5% among 310,000 | AID 1490;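 note: the enzyme is Sfp with the accession as filed and its product quenches rhodamine fluorescence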
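Compounds were incubated with enzyme (final 15 nM) for 15 min at room temperature before substrate addition started the reaction. Fluorescence at 525 nm excitation, 598 nm emission was recorded immediately and after 30 minutes.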
RORgamma inh: inhibitors of mouse ROR gamma transcriptional activity | Potency, µM (doses to about 53.6 µM), hits mostly inhibitors | Drosophila S2 Gal4-RORgamma UAS-luciferase reporter, 20 h | AID 2551 | hit rate 5.4% among 310,000 | P51450; note: nearly all actives have a fitted effect of over 60% in size
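Stable Schneider cell line, Gal4 DNA-binding domain fused to ROR gamma, UAS-luciferase. Cmpd 1 hr RT → CuSO4 700 uM final → 20 hr RT → luciferase reagent 10 min → luminescence.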
Large screens that a line does not name were inactive. Unless noted, calls come from the whole dose curve; as a rule, active = well fitted curve in the direction sought with a large enough effect; inconclusive = small, poorly fitted or top-dose-only effect, or another doubt; inactive = no such curve, though single readings can be large; an effect the other way counts as inactive or inconclusive.

O=C(COC(=O)c1ccc2c(c1)OCO2)Nc1ncc(Cl)cc1Cl	none
O=C(CC1(c2ccc(Cl)cc2)C2CC3CC(C2)CC1C3)NCCO (stereo not drawn)	ALDH1A1 inh 12.6µM
N#CC1=C(S)N(c2ccccc2)C(c2ccc(-c3ccc(Cl)c(Cl)c3)o2)NC1=O (stereo not drawn)	PLK1 PBD inh inconclusive, Gal4-VP16 FLuc inconclusive, Sfp PPTase inh 35µM, RORgamma inh 10µM (no result: ALDH1A1 inh)
Cc1cc(C(=O)NNC(=O)c2ccc(Cl)cc2)c2ccccc2n1	none (no result: ALDH1A1 inh, Gal4-VP16 FLuc, Sfp PPTase inh, RORgamma inh)
Cc1onc(-c2ccccc2)c1C(=O)Nc1nnc(N2CCCCCC2)s1	ALDH1A1 inh inconclusive, Gal4-VP16 FLuc 0.35µM, RORgamma inh inconclusive
C[C@@H]1CN([C@@H](C)CO)C(=O)CCCn2nncc2CO[C@H]1CN(C)Cc1ccc2cccnc2c1	none (no result: ALDH1A1 inh, Gal4-VP16 FLuc, Sfp PPTase inh, RORgamma inh)
CN(C)c1ccc(N/C=C/C(=O)C(C)(C)C)cc1	ALDH1A1 inh inconclusive, Gal4-VP16 FLuc inconclusive, Sfp PPTase inh 50µM, RORgamma inh inconclusive
CCCCN(CCCC)CCCNC(=O)C12CN(Cc3ccccc3)CC1C(c1cccc([N+](=O)[O-])c1)=NO2 (stereo not drawn)	ALDH1A1 inh inconclusive
CCc1cnc(Nc2nc(C(N)Cc3ccc(F)cc3)cs2)nc1 (stereo not drawn)	none (no result: ALDH1A1 inh, Gal4-VP16 FLuc, Sfp PPTase inh, RORgamma inh)
Oc1ccccc1-c1nnc(-c2ccc(C(F)(F)F)cc2)o1	ALDH1A1 inh inconclusive, Gal4-VP16 FLuc 6.3µM, RORgamma inh 3.5µM
CS(=O)(=O)c1ccc(Nc2nc(C(N)Cc3ccc(Cl)cc3)cs2)cc1 (stereo not drawn)	none (no result: ALDH1A1 inh, Gal4-VP16 FLuc, Sfp PPTase inh, RORgamma inh)
O=C(/C=C/c1ccccc1)NC(=S)Nc1ccc(N2CCOCC2)c(Cl)c1	Gal4-VP16 FLuc inconclusive, RORgamma inh 2.5µM
Cc1cccc(OC(=O)c2cccnc2)c1	none (no result: ALDH1A1 inh)
O=C(CN1CCCc2ccccc21)N/N=C/c1ccccc1	ALDH1A1 inh inconclusive, Gal4-VP16 FLuc inconclusive
Fc1ccc(NC(=S)Nc2cc(-c3ccccc3)[nH]n2)cc1Cl	ALDH1A1 inh 1.41µM, Gal4-VP16 FLuc 1.58µM, RORgamma inh 0.794µM
COc1ccccc1NC(=O)CSc1nnc(COc2ccc(Cl)cc2)o1	none (no result: ALDH1A1 inh)
COC(=O)[C@]12CCCCC=C1N(CCc1ccc(OC)c(OC)c1)C(=O)[C@H](CC(=O)NCCc1ccccc1OC)C2	none (no result: ALDH1A1 inh, Gal4-VP16 FLuc, Sfp PPTase inh, RORgamma inh)
Cc1cc(C)n(-c2nc(-c3ccc(Cl)cc3)cs2)n1	RORgamma inh inconclusive
COc1ccc(OC)c(C2=Nn3c(nnc3-c3ccccc3OC)SC2)c1	none (no result: PLK1 PBD inh, ALDH1A1 inh)
Cc1[nH]c(=S)c(C#N)c(C)c1Cc1ccccc1	Gal4-VP16 FLuc 8.9µM, Sfp PPTase inh 18µM, RORgamma inh 3.5µM (no result: ALDH1A1 inh)
O=C(NC(=S)Nc1ccc(N2CCOCC2)c(Cl)c1)C(c1ccccc1)c1ccccc1	PLK1 PBD inh 27µM, ALDH1A1 inh 11µM, Gal4-VP16 FLuc 5.6µM, RORgamma inh 2.8µM
Cc1c(CCC(=O)O)c(=O)oc2cc(OCc3ccccc3Br)ccc12	PLK1 PBD inh inconclusive, Gal4-VP16 FLuc 3.2µM (no result: ALDH1A1 inh)
CCN(CC)C(=O)C1=C(C)N(Cc2ccc(C(C)(C)C)cc2)C(=O)C(CC(=O)NCCCN(C)C)C1 (stereo not drawn)	none (no result: ALDH1A1 inh, Gal4-VP16 FLuc, Sfp PPTase inh, RORgamma inh)
Cc1ccccc1NC(=O)NC(C)(C)CC(C)(C)C	none
Oc1c(Br)cc(/C=N/n2c(-c3ccccc3)n[nH]c2=S)c(O)c1Br	PLK1 PBD inh 6.7µM (no result: ALDH1A1 inh)
CCC1=Nc2cc(C(=O)N3CCCCC3)ccc2Sc2ccc(C)cc21	none (no result: ALDH1A1 inh)
CCOC(=O)N1CCN(C(=O)CCCn2c(=S)[nH]c3ccccc3c2=O)CC1	Sfp PPTase inh inconclusive
Cc1ccc(CN2C(=O)CSCC2(C)C(=O)Nc2c(C)cccc2C)cc1 (stereo not drawn)	none (no result: ALDH1A1 inh, Gal4-VP16 FLuc, Sfp PPTase inh, RORgamma inh)
CCN(C(=O)CSc1nc2cc(S(=O)(=O)N(CC)CC)ccc2o1)C1CCS(=O)(=O)C1 (stereo not drawn)	PLK1 PBD inh 21µM, Sfp PPTase inh 18µM (no result: ALDH1A1 inh)
CC[C@@]1(C(=O)OC)N[C@H](CN(C)S(=O)(=O)c2ccc(C(F)(F)F)cc2)[C@@H]2C(=O)N(C)C(=O)[C@@H]21	none (no result: ALDH1A1 inh, Gal4-VP16 FLuc, Sfp PPTase inh, RORgamma inh)
COc1ccc(CCNc2nc(-c3ccc(NC(C)=O)cc3)cs2)cc1OC	ALDH1A1 inh inconclusive
CCN(CC)c1ccc(NC(=O)COC(=O)C23CCC(=O)N2c2ccccc2S3)cc1 (stereo not drawn)	ALDH1A1 inh inconclusive, Sfp PPTase inh 63.1µM
O=C(OC(C(=O)Nc1cccc(C(F)(F)F)c1)c1ccccc1)C1CCCCC1 (stereo not drawn)	ALDH1A1 inh 14µM, Gal4-VP16 FLuc inconclusive
Cc1cc(-c2nnc(SCC(=O)Nc3nc(-c4ccccc4)cs3)o2)no1	RORgamma inh 14µM (no result: ALDH1A1 inh)
Cc1nn(-c2ccccc2)c(Cl)c1C(=O)Nc1nnc(C2CCCC2)s1	ALDH1A1 inh 2.8µM, Gal4-VP16 FLuc inconclusive, Sfp PPTase inh inconclusive, RORgamma inh 7.9µM
CCOC(=O)CC1Sc2ccccc2NC1=O (stereo not drawn)	Sfp PPTase inh inconclusive
CSc1ccccc1-c1nnc(NC(=O)Cc2ccccc2)o1	Gal4-VP16 FLuc 2.5µM, RORgamma inh 1µM (no result: ALDH1A1 inh)
COC(=O)c1ccc(C(NC(=O)OCc2ccccc2)/C(F)=C/[C@@H](C)C(=O)N(C)Cc2cccnc2)cc1 (stereo partly drawn)	ALDH1A1 inh inconclusive (no result: PLK1 PBD inh)
Brc1cc2ccccc2[n+](Cc2ccccc2)c1	none (no result: ALDH1A1 inh, Gal4-VP16 FLuc, Sfp PPTase inh, RORgamma inh)
CC(=C1C(=O)c2ccccc2C1=O)N1CCN(c2ccc(F)cc2)CC1	ALDH1A1 inh 18µM
CC(CCc1ccccc1)NC(=O)/C=C/c1ccccc1 (stereo not drawn)	ALDH1A1 inh 11µM
COc1ccc(S(=O)(=O)N2CCCCC2c2cc(C(=O)NCc3ccccc3)no2)cc1 (stereo not drawn)	none (no result: ALDH1A1 inh, Gal4-VP16 FLuc, Sfp PPTase inh, RORgamma inh)
COc1ccc(-c2cc(-c3cccs3)c(C#N)c(SCC(=O)NCc3ccco3)n2)cc1	ALDH1A1 inh inconclusive, Sfp PPTase inh 56µM
Cc1c(Cl)cccc1NC(=S)NCc1ccc(F)cc1	Gal4-VP16 FLuc 5µM, RORgamma inh 2.2µM (no result: ALDH1A1 inh)
CN(c1ccc(C(=O)Nc2ccccc2C(=O)N2CCOCC2)cc1)S(C)(=O)=O	RORgamma inh inconclusive
c1cncc(-c2nc3ccccc3[nH]2)c1	none
CC(=O)Nc1ccc(S(=O)(=O)N2CCN(Cc3ccccc3[N+](=O)[O-])CC2)cc1	ALDH1A1 inh 22.4µM, RORgamma inh inconclusive
CCOc1ccc(Nc2n[nH]c(=S)s2)cc1	PLK1 PBD inh inconclusive, ALDH1A1 inh 1.26µM
COc1ccc(CC(=O)NNC(=O)c2ccco2)cc1	none (no result: ALDH1A1 inh)
COc1ccc(/C=C2/C(=N)N3C(=NC2=O)Sc2cc(S(C)(=O)=O)ccc23)cc1OC	none (no result: ALDH1A1 inh)
O=C(CSc1nc2ccccc2s1)Nc1ccc2c(c1)oc1ccccc12	ALDH1A1 inh 25µM
CC1(C)OC(=O)C2=C(C[C@@H](CCC(F)(F)F)O[C@H]2c2ccc(F)cc2)O1	none (no result: ALDH1A1 inh, Gal4-VP16 FLuc, Sfp PPTase inh, RORgamma inh)
S=C(NCc1ccco1)Nc1ccc(Cl)cn1	PLK1 PBD inh inconclusive, Gal4-VP16 FLuc 2.8µM, RORgamma inh 2.5µM (no result: ALDH1A1 inh)

Source: PubChem BioAssay
